Bioassay records from PubChem.
Exocytosis inh = blocks lytic granule exocytosis. TALL-104 LAMP-1 surface exposure, flow cytometry; cells stimulated with thapsigargin and PMA. actives 0.66% (n = 360,000). AID 651702. inhibition, % at 10 µM;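 active means inhibition above about 55%, limit read from the data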
PG9 Ab binder = PG9 antibody binding by small molecule; AID 624416; inhibition, % at 6.7 µM; actives 0.43% (n = 360,000); TR-FRET gp120-PG9 antibody binding; in the data active means inhibition above about 8.5%
ABCB6 inh MLPCN = blocks the human ABCB6 transporter; K562-ABCB6 porphyrin accumulation, flow cytometry, 1 h; active compounds read low; actives 0.19% (n = 360,000); AID 602162; Q9NP58; fluorescence ratio to DMSO, % at 10 µM;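 active means fluorescence ratio to DMSO below 75%, the collection mean minus 3 SD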;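 further: signal is porphyrin accumulated inside mitochondria; lower ratio means ABCB6 inhibition with less porphyrin fluorescence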
rCAG binder = binds r(CAG) RNA repeats; inhibition, % at 3 µM; actives 1.3% (n = 370,000); AID 651821; r(CAG) RNA repeat, TO-PRO-1 dye displacement fluorescence;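 active means inhibition above the plate cutoff, the mean of all test compounds on that plate plus 3 SD, cut at about 35% in these data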;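 further: higher means more dye released from RNA so lower well fluorescence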
rCAG binder conf = r(CAG) RNA repeat binding, confirmation | TO-PRO-1 dye displacement fluorescence | inhibition, % at 3 µM | actives 70% (n = 4,300) | shares compounds with rCAG binder | AID 652065;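 active means inhibition above a per-plate cutoff, the mean inhibition of sample wells plus 3 SD, cut at about 35% in these data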;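 further: loss of TO-PRO-1 fluorescence as compound displaces dye from 1x1 AA loop RNA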
dCAG dye counter = DNA CAG dye complex inhibition counter-screen | shares compounds with rCAG binder | d(CAG) DNA oligo TO-PRO-1 dye displacement, fluorescence | inhibition, % at 3 µM | actives 94% (n = 4,300);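 active means inhibition above its plate's cutoff, the mean test-well inhibition plus 3 SD, cut at about 4.8% in these data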;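 further: hits displace the dye from DNA and so lower well fluorescence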
Hits are given with their value; 0 = inactive; ? = inconclusive; - = no result given. A selection: hits, their analogues and other compounds. The true share with any hit is near 2.5%.

SMILES	Exocytosis inh	PG9 Ab binder	ABCB6 inh MLPCN	rCAG binder	rCAG binder conf	dCAG dye counter
COc1ccc2c(C)cc(SCC(=O)Nc3cccnc3Cl)nc2c1	0	0	0	0	-	-
O=C(O)CCN1C(=O)/C(=C\c2cccc(OCC(=O)Nc3ccc(Cl)cc3)c2)SC1=S	0	0	0	70.8	81.9	43.0
CCc1nnc(NS(=O)(=O)c2ccc(N/C=C(\C=O)c3nc4cc(Cl)ccc4o3)cc2)s1	0	0	0	42	76	40
O=C(O)c1ccccc1-c1ccccc1C(=O)Nc1ccc2c(c1)[nH]c(=O)c1ccccc12	0	0	0	68	62	27
COc1cccc(/C=C2\SC(=S)N(CCCC(=O)Nc3ccc(C(=O)O)cc3)C2=O)c1	0	0	0	69.1	61.0	21.8
Cn1c(=O)[nH]c(=O)c2c1nc(SCCN1CCOCC1)n2Cc1ccccc1	0	0	0	0	-	-
CNC(=O)C[C@H]1C(=O)N(c2ccc(OC)cc2)C[C@@H]1C	0	0	0	0	-	-
C[N+](C)(C)CCOP(=O)(O)OP(=O)([O-])OC[C@H]1O[C@@H](n2ccc(N)nc2=O)[C@H](O)[C@@H]1O	0	-	0	-	-	-
O=C(N/N=C/c1c(O)n(Cc2ccccc2)c(=O)c2ccccc12)c1cccnc1	0	0	0	69	64	25
COc1ccc(/C=C2\SC(=S)N(CCCC(=O)Nc3ccc(C(=O)O)cc3)C2=O)cc1OC	0	0	0	63.9	53.4	18.2
CS(=O)(=O)N(Cc1ccccc1)c1ccc(C(=O)Nc2ccccc2C(=O)O)cc1	0	0	0	65.0	57.1	13.3
COc1ccc(C(=O)/C=C/Nc2ccc(S(=O)(=O)Nc3onc(C)c3C)cc2)cc1	0	0	0	46.5	48.8	18.4
CC(=O)NC(C)(c1ccccc1)c1nc(-c2cncnc2)cs1 (stereo unspecified)	0	0	0	0	-	-
O=C(CN1CCCC1)Nc1ccc(F)c(Cl)c1	0	0	0	0	-	-
CN(c1ccccc1)S(=O)(=O)c1cccc(NC(=O)COc2ccccc2)c1	0	0	0	0	-	-
COc1ccc(/C=C2/SC(=S)N(c3ccc(S(=O)(=O)Nc4nccs4)cc3)C2=O)cc1	0	0	0	73	77	44
O=C1C(C=Nc2ccccc2O)=C(O)c2ccccc21	0	0	0	0	-	-
Cc1c(C)c2ccc(OCC(=O)NC(Cc3ccc(Cl)cc3)C(=O)O)cc2oc1=O (stereo unspecified)	0	0	?	0	-	-
CCCN1C(=O)SC(CC(=O)Nc2ccccc2)C1=O (stereo unspecified)	0	0	0	0	-	-
Cc1cc(C)c(NC(=O)CNC(=O)COC(=O)CN2C(=O)NC3(CCCC3)C2=O)c(C)c1	0	0	0	0	-	-
O=C(NNC(=S)Nc1cccc2ccccc12)c1cccc(Br)c1	0	0	0	66	72	36
O=C(NN=C1CCCC1)c1cc(Br)ccc1O	0	0	0	0	-	-
O=C(O)C1=NN(c2cc(Cl)c(S(=O)(=O)O)cc2Cl)C(=O)C1	0	0	0	0	-	-
O=C(O)C1=CCC(c2ccc(Cl)c(Cl)c2)N(S(=O)(=O)c2ccc(F)cc2)C1c1cccc(F)c1 (stereo unspecified)	0	0	-	72	68	26
OC[C@H]1O[C@@H](c2nc(-c3ccccc3Br)no2)[C@H](O)[C@@H](O)[C@H]1O	0	0	0	0	-	-
SMILES	Exocytosis inh	PG9 Ab binder	ABCB6 inh MLPCN	rCAG binder	rCAG binder conf	dCAG dye counter
O=C(CSc1nnc(-c2cccc(F)c2)o1)N1CCCC1	0	0	0	0	-	-
O=C(C1CCN(S(=O)(=O)c2ccc(F)cc2)CC1)N1CCCC(C(F)(F)F)C1 (stereo unspecified)	0	0	0	0	-	-
O=C(Nc1nnc(SCc2ccccc2)s1)c1cccc([N+](=O)[O-])c1	0	0	0	36.4	0	6.0
CC1=Nc2nc(N3CCCCC3)c(C#N)c3c4c(nc(c23)N1)N(c1ccc(C(C)C)cc1)C(=O)C4	0	0	0	62.4	38.5	21.7
COc1cc(/C=C2/C(=O)NN(c3ccc(C)c(Cl)c3)C2=O)cc([N+](=O)[O-])c1O	0	0	0	98.2	52.1	16.0
COC(=O)Cc1ccc2sc(-c3ccccc3)nc2c1	0	0	0	0	-	-
COc1ccc(C)cc1NC(=O)NNC(=O)c1cc2ccccc2cc1O	0	0	0	58.0	41.9	14.6
Cc1ccc(-n2c(=O)c3sccc3n(CC(=O)NCc3ccco3)c2=O)cc1	0	0	0	0	-	-
Cc1cccc(C(=O)N=c2c(C#N)cc3c(=O)n4cccc(C)c4nc3n2Cc2ccco2)c1	0	0	0	47	38	18
CCOC(=O)N1C/C(=C\c2ccccc2)C(=O)/C(=C/c2ccccc2)C1	0	0	0	0	-	-
O=C1S/C(=C\C=C\c2ccco2)C(=O)N1c1ccc(O)cc1	0	0	0	37.6	0	9.9
O=C(CSc1nc2ccccc2n1CCc1ccccc1)c1ccc(O)c(O)c1	0	0	0	60.7	63.7	38.1
Cc1ccc(S(=O)(=O)Nc2ccc3cc([N+](=O)[O-])ccc3c2[N+](=O)[O-])cc1	0	0	0	83	82	47
CCCN(CCC)S(=O)(=O)c1ccc(C(=O)Nc2ccc(S(=O)(=O)Nc3nnc(CC)s3)cc2)cc1	0	0	0	80	84	54
O=C(Nc1ccccc1C(=O)O)c1ccc(Br)c(S(=O)(=O)NCc2ccccc2)c1	0	0	0	73.4	60.9	21.5
O=C(CC1Sc2ncnn2C1=O)Nc1ccc(Cl)cc1 (stereo unspecified)	-	0	-	0	-	-
O=C(COC(=O)c1cccnc1Cl)Nc1ncc(Cl)cc1Cl	0	0	0	0	-	-
O=C(CCN1CCN(c2ccccc2)CC1)Nc1ccc(Cl)cc1	0	0	0	0	-	-
COc1ccc(Cl)cc1NC(=O)CSc1sc2c(O)cc(=O)[nH]c2c1C#N	0	0	0	55	0	16
Cc1ccc(C(C)C)c(OCC(=O)NS(=O)(=O)c2ccc(Cl)cc2)c1	0	0	0	51	36	7.0
COc1ccc(CNC(=O)C(=O)NCCC2CCCCN2S(=O)(=O)c2cccs2)cc1 (stereo unspecified)	0	0	0	0	-	-
Cc1ccc(S(=O)(=O)Nc2ccc3ccccc3c2[N+](=O)[O-])cc1	0	0	0	61	52	18
CCN(CC)C(=O)Cn1cc(S(=O)(=O)CC(=O)NCc2ccc(F)cc2)c2ccccc21	0	0	0	0	-	-
CCCCC[C@@H]1C=C(C(=O)O)[C@H](c2cccc(C)c2)N1S(=O)(=O)c1ccc(C)cc1	0	0	0	66.6	49.7	15.7
CCCCN(C)CCN1C(=O)C2C(C(=O)Nc3cccc(OC)c3)C3C=CC2(O3)C1C(=O)NC1CCCCC1C (stereo unspecified)	0	0	0	0	-	-
Cc1nn2c(N)c(-c3ccccc3)cnc2c1-c1ccccc1	0	0	0	0	-	-
CC1=NN(c2nc(-c3ccc(Cl)cc3)cs2)C(=O)C1	0	0	0	57.9	73.4	39.1
CN(CCO)c1nc(N)c2c(N)nc3c(c2c1C#N)CC(=O)N3Cc1cccs1	0	0	0	38.1	0	9.2
CC[C@@H]1C=C(C(=O)O)[C@H](c2ccc(Cl)c(Cl)c2)N1S(=O)(=O)c1ccc(C)cc1	0	0	0	46.0	41.0	12.3
